# Source: PubChem BioAssay AID540255 (Broad Institute, 2011)
# Entries with a potency or affinity are not part of this list. Results filed as inconclusive are left out. Activity calls are given as the source filed them. How the calls were made is not given here.
# Test: inhibitors of control reporter signal in H4 cells – cell-based, plate reader, dry powder samples, counter-screen for prion reporter project, dose response (AID 540255)
row,SMILES,outcome
1,COc1ccc(N=CC2=C(O)c3ccccc3C2=O)c(OC)c1,inactive
2,Cc1cccc(C(=O)O/N=C(\N)c2ccccn2)c1,inactive
